# Measured values as given in PubChem BioAssay.
# Values without a mark were called inactive. Some of the results follow. Active and inactive are the calls of the source. Rule as the data show it, unless noted: active = inhibition above about 36%; inactive = the rest.
# Columns and labels:
# [1] = system: transactivating tegument protein VP16 (Human herpesvirus 1); assay: VP16 transactivation reporter inhibitors, counter-screen for SRC2 inhibitor project, cell-based, luminescence, single concentration (AID 652007); settings: cell-based VP16 transactivation luciferase reporter, at 8.9 µM, active compounds read high
# [2] = target: Nuclear receptor coactivator 2 (Homo sapiens) (UniProt Q15596); assay: SRC2 coactivator transcriptional activity inhibitors, confirmation, cell-based, luminescence, HEK293, triplicate (AID 652008;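 active = mean inhibition above 46.5%, the solvent-only control mean plus 3 SD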); settings: HEK293 GAL4-SRC2 luciferase reporter, at 8.9 µM, active compounds read high
# Chain of Nuclear receptor coactivator 2 (Homo sapiens) (Q15596 whole entry, looked up, the tested form may be a part): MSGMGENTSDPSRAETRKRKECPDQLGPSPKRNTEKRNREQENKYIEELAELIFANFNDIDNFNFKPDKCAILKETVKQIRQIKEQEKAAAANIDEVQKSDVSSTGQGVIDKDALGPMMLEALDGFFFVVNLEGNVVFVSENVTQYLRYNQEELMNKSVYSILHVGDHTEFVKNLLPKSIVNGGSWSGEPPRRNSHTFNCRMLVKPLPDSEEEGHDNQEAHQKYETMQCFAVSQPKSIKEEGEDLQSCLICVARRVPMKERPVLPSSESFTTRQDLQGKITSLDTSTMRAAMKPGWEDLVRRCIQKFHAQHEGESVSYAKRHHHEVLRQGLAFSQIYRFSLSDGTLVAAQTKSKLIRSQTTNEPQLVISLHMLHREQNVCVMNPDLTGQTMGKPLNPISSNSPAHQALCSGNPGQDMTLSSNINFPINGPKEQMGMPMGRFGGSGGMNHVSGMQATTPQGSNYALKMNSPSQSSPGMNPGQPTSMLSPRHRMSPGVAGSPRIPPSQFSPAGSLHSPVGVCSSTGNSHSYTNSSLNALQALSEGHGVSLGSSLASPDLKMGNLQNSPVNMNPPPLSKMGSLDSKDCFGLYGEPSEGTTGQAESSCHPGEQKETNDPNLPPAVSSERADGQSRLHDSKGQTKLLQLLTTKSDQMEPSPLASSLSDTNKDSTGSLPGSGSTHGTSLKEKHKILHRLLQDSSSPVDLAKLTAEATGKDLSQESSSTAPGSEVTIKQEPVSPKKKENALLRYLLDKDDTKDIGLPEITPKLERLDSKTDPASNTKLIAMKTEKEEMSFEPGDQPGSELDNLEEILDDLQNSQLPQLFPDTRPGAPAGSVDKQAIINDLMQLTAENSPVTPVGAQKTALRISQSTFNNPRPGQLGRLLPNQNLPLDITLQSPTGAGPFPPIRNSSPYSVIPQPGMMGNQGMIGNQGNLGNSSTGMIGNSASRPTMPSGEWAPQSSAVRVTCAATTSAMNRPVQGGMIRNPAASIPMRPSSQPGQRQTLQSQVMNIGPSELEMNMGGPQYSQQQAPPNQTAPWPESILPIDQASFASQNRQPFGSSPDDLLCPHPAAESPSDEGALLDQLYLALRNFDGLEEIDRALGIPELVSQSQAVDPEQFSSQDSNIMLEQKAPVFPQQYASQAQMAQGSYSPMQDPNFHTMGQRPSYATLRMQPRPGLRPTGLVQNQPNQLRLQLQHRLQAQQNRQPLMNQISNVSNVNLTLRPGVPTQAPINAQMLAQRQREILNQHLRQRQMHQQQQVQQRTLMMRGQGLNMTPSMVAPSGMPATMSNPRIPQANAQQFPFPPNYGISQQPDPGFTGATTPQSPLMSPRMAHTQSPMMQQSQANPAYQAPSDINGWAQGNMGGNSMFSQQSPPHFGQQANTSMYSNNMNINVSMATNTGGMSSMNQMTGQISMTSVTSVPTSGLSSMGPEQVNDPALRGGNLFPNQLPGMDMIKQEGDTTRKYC
# [3] = StAR promoter reporter inhibitors, counter-screen for LRH-1 inverse agonist project, cell-based, luminescence, high throughput (AID 651611; in the data active = inhibition above about 28%); settings: StAR promoter luciferase reporter counterscreen, at 3.6 µM, active compounds read high
# [4] = target: Nuclear receptor subfamily 5 group A member 2 (Homo sapiens) (UniProt O00482); assay: LRH-1 (NR5A2) inverse agonists, retest, confirmation, cell-based, luminescence (AID 651613; in the data active = inhibition above about 42%); settings: cell-based LRH-1 luciferase reporter, inverse agonism; at 3.6 µM; active compounds read high
# Chain of Nuclear receptor subfamily 5 group A member 2 (Homo sapiens) (O00482 whole entry, looked up): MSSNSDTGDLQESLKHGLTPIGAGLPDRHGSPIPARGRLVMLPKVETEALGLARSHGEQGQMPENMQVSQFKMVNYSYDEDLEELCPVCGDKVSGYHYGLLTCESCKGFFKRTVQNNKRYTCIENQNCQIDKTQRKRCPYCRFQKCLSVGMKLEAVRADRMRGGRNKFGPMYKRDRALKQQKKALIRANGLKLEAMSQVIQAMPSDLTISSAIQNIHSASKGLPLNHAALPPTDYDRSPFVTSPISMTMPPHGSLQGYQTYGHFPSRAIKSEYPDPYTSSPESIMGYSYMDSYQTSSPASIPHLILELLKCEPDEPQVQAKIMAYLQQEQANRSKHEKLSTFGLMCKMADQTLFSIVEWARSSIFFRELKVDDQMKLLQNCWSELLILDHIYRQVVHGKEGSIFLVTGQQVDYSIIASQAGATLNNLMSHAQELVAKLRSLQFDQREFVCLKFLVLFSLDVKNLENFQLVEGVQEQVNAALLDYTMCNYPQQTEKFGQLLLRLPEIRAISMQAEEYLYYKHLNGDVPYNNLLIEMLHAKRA
# [5] = target: Steroidogenic factor 1 (Homo sapiens) (UniProt Q13285); assay: SF1 (NR5A1) inverse agonists, counter-screen for LRH-1 inverse agonist project, cell-based, luminescence, high throughput (AID 651614; in the data active = inhibition above about 44%); settings: cell-based SF1 luciferase reporter, at 3.6 µM, active compounds read high
# Chain of Steroidogenic factor 1 (Homo sapiens) (Q13285 whole entry, looked up, the tested form may be a part): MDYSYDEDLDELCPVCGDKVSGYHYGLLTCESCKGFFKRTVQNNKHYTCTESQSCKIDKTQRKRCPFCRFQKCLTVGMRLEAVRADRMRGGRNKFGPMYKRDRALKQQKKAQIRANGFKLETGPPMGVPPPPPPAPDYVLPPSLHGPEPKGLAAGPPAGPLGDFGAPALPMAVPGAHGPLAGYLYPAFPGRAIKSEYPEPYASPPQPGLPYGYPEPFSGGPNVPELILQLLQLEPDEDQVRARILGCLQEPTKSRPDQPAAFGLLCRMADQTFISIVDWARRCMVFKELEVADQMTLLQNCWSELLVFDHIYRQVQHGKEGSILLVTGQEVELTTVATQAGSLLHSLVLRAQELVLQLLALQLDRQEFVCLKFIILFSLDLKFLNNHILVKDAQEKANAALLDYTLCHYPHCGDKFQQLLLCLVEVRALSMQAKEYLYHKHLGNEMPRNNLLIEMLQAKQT
# [6] = VP16 transactivation reporter inhibitors, counter-screen for LRH-1 inverse agonist project, cell-based, luminescence, high throughput (AID 651615; in the data active = inhibition above about 33%); settings: Gal4-VP16 luciferase reporter cells, at 3.6 µM, active compounds read high
# [7] = target: Oxysterols receptor LXR-beta (Homo sapiens) (UniProt P55055); assay: LXR agonists, Gal4 luciferase reporter, confirmation, counter-screen for hcDAF-12 agonist project, cell-based, luminescence, HEK293, H. contortus campaign (AID 743027;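 active = mean percent activation of the reporter above a cutoff set as the average over tested compounds plus their standard deviation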); settings: HEK293 Gal4-LXR tk-luc reporter, 24 h, at 6.8 µM, active compounds read high, normalized: DMSO 0%, positive control 100%
# Chain of Oxysterols receptor LXR-beta (Homo sapiens) (P55055 whole entry, looked up, the tested form may be a part): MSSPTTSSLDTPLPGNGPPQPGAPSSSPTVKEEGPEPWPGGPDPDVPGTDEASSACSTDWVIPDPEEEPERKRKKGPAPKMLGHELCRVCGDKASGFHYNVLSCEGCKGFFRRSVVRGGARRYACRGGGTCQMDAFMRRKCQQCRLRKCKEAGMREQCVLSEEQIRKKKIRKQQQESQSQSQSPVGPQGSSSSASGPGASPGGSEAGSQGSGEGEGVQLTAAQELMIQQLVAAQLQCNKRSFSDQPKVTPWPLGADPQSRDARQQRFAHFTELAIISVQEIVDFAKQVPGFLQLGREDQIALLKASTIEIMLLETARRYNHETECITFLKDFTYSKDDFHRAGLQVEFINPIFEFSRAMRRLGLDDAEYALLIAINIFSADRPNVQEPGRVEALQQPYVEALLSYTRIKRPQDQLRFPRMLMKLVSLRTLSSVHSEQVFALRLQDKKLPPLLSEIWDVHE
# [8] = system: Nuclear hormone receptor DAF-12 (Haemonchus contortus); assay: H. contortus DAF-12 receptor agonists, confirmation, cell-based, luminescence, HEK293, lit1-tk-luc, triplicate (AID 743032;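 active = mean activation across triplicate tests above the threshold derived from the earlier primary screen, cut at about 5.5% in these data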); settings: HEK293 hcDAF-12 lit1-tk-luc reporter, at 6.8 µM, active compounds read high
# [9] = system: DAF-12 nuclear receptor (Heterodera glycines), GAL4-LBD fusion; assay: H. glycines DAF-12 receptor agonists, confirmation, cell-based, luminescence, HEK293, GAL4-LBD fusion (AID 743050;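 active = mean activation over triplicate wells above the hit cutoff derived from the earlier primary screen, cut at about 11% in these data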); settings: HEK293 GAL4-hgDAF12 luciferase reporter, agonist mode; at 6.8 µM; active compounds read high
# [10] = target: Oxysterols receptor LXR-beta (Homo sapiens) (UniProt P55055); assay: LXR agonists, Gal4 luciferase reporter, confirmation, counter-screen for hgDAF-12 agonist project, cell-based, luminescence, HEK293, H. glycines campaign (AID 743051;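 active = mean activation of the triplicate above a set limit carried over from the primary screen, none filed active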); settings: 24 h, at 6.8 µM, active compounds read high
# [11] = compounds interfering with TAMRA-BSA probe, counter-screen for TCR-CD3 interaction inhibitor project, biochemical, fluorescence, TAMRA-labeled BSA (AID 652035; in the data active = inhibition above about 23%); settings: TAMRA-labeled BSA probe fluorescence counterscreen; at 9.4 µM; active compounds read high
# [12] = system: T-cell receptor (TCR)-CD3 interaction, human; assay: TCR-CD3 interaction inhibitors, retest, confirmation, biochemical, fluorescence, TAMRA-labeled TCR probe (AID 652036; in the data active = inhibition above about 19%); settings: TAMRA-labeled TCR probe fluorescence binding assay; at 9.4 µM; active compounds read high
# [13] = growth loss of phage-infected RecBCD+ E. coli, confirmation, RecBCD inhibitor project, absorbance, E. coli V66, T4 gene 2 phage (AID 651982;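 active = mean inhibition over triplicates exceeding the hit threshold derived in the original primary screen, cut at about 11% in these data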); settings: E. coli V66 + T4 2- phage, growth OD; at 11.9 µM; active compounds read high
# [14] = E. coli viability inhibition, counter-screen for RecBCD inhibitor project, absorbance, high throughput (AID 651983; in the data active = inhibition above about 20%); settings: absorbance (OD) growth, at 11.9 µM, active compounds read high
# [15] = growth loss of phage-infected AddAB-carrying E. coli, confirmation, counter-screen for RecBCD inhibitor project, absorbance, E. coli V3065, T4 phage (AID 651984;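 active = mean inhibition above the solvent-only control wells' mean plus 3 SD, cut at about 22% in these data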); settings: E. coli expressing H. pylori AddAB + T4 phage, OD growth; at 11.9 µM; active compounds read high
smiles,measurement,setting,value
O=Cc1cn(Cc2ccc(F)cc2Cl)c2ccccc12,inhibition,[1],14.2%
same,inhibition,[2],26.5%
c1cncc(-c2ccc3n2Cc2cnnn2-c2ccccc2-3)c1,inhibition,[1],11%
same,inhibition,[2],21.8%
CC(=O)OC1C(O)C(C)OC(OC2C(OC(=O)C3CCC4C(C3)OC3(CC(OC(=O)/C=C/c5ccccc5)C(C)CO3)C43CO3)OC(C)C(O)C2OC(C)=O)C1O (stereo not given),inhibition,[3],96.1% (active)
same,inhibition,[4],109% (active)
same,inhibition,[5],97.5% (active)
same,inhibition,[6],97.4% (active)
same,inhibition,[1],79.4% (active)
same,inhibition,[2],75.2% (active)
COc1ccc(C(=O)C2CN(C)CC2C(=O)c2ccc(OC)cc2)cc1 (stereo not given),activation,[7],-0.19%
same,activation,[8],0.28%
O=C(N/N=C/c1c(O)n(Cc2ccccc2)c(=O)[nH]c1=O)c1ccccc1,activation,[9],1.81%
same,activation,[10],0.01%
Cc1nc2cc(-c3ccc(Cl)cc3)nn2c(C)c1CCC(=O)N1CCC2(CC1)OCCO2,inhibition,[1],16.4%
same,inhibition,[2],70.5% (active)
Nc1cccc(SC2CC(=O)N(c3ccc(Cl)cc3C(=O)c3ccccc3)C2=O)c1 (stereo not given),inhibition,[1],3.94%
same,inhibition,[2],17.3%
CC(C)(C)c1ccc(OC(=O)N2CCCCC2)cc1,activation,[9],14.1% (active)
same,activation,[10],0.52%
COc1ccc2c3c1O[C@H]1C(=O)CC[C@H]4[C@@H](C2)N(C)CC[C@]314,inhibition,[1],-4.81%
same,inhibition,[2],-28.4%
CC/C(=N\NC(=O)c1ccccc1O)c1c(O)n(Cc2ccccc2)c(=O)[nH]c1=O,inhibition,[11],-6.16%
same,inhibition,[12],29.4% (active)
COc1cc(CC(C)N)c(OC)cc1I (stereo not given),inhibition,[1],-16.9%
same,inhibition,[2],8.7%
Cc1nc2cc(-c3cccc(F)c3)nn2c(C)c1CCC(=O)N1CCC2(CC1)OCCO2,inhibition,[1],-18.5%
same,inhibition,[2],40%
Cc1ccccc1CN1Cc2cnnn2-c2ccccc2C1C#N (stereo not given),inhibition,[1],39.8% (active)
same,inhibition,[2],48.8% (active)
CCc1nnc(NS(=O)(=O)c2ccc(N=Cc3c(O)n(-c4ccccc4)c(=O)[nH]c3=O)cc2)s1,inhibition,[13],11.7% (active)
same,inhibition,[14],7.85%
same,inhibition,[15],32.1% (active)
CCOP(=O)(OCC)C1(O)C(=O)Nc2ccc(Br)cc21 (stereo not given),inhibition,[1],-7%
same,inhibition,[2],-5.26%
C[C@@H]1O[C@@H](O[C@@H]2C=C3CC[C@@H]4C(CC[C@]5(C)[C@@H](c6ccc(=O)oc6)CC[C@]45O)[C@@]3(C)CC2)[C@H](O)[C@H](O)[C@H]1O (stereo not given in full),inhibition,[3],97.1% (active)
same,inhibition,[4],111% (active)
same,inhibition,[5],98.8% (active)
same,inhibition,[6],95.6% (active)
same,inhibition,[1],67.9% (active)
same,inhibition,[2],69.7% (active)
NC(=O)c1c(Br)n(C2OC(CO)C(O)C2O)c2ncnc(N)c12 (stereo not given),inhibition,[1],15.6%
same,inhibition,[2],35.3%
O=[N+]([O-])c1ccc(N2CCCC(C(F)(F)F)C2)c2ccncc12 (stereo not given),inhibition,[1],10.6%
same,inhibition,[2],34.3%
